High-throughput results deposited in PubChem by National Center for Advancing Translational Sciences (NCATS).
Sampled rows, rich in hits. Any-hit rate of the full collection: about 12%.
NS1 function inh – influenza NS1 inhibition. Potency, µM (top dose mostly 46.1 µM), inactives show at the highest dose activity, positive = more growth. actives 0.4% (n = 270,000). AID 2326; calls by dose curve; note: actives are rising curves; nearly all actives have a fitted effect of over 50% in size
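S. cerevisiae expressing influenza A NS1, grown in glucose, washed, then diluted 1:100 into pH 6.0 -URA galactose medium with 23 nl compound. Growth recovery read as OD600; NS1-free strain serves as control.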
Pf growth 96h – P. falciparum growth inhibition at 96 hours | P. falciparum luciferase reporter growth, 96 h | Potency, µM (highest dose often 28.7 µM), inactives show top-dose activity change, negative = inhibition, hits mostly inhibitors | actives 6.9% (n = 320,000); note: % is set by controls: 0 for no effect and ±100 for the full control effect
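Infected RBCs, 2% Hct / 0.05% parasitemia final; luciferase-reporter P. falciparum; cpd 96 h, 37 C, 5% CO2; luciferase detection reagent; luminescence.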
AMA1-RON2 inh – AMA1-RON2 (P. falciparum) interaction inhibition. Potency, µM (titrated, usually from 58.2 µM), for inactives: at the highest dose activity change, negative = inhibition, hits mostly inhibitors. AlphaScreen AMA1-biotinylated RON2 peptide binding. actives 0.2% (n = 360,000);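 note: 0% = vehicle wells and -100% = peptide control; nearly all actives have a fitted effect of over 45% in size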
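AMA1 (3D7) with his tag at 25 nM final met compounds first, then biotinylated RON2 peptide at 25 nM; detection used donor plus acceptor beads, 10 µg/mL apiece, read by AlphaScreen after 30 min at room temperature.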
HCV inh – HCV inhibition. Huh7.5.1 HCVcc-Cre infection, luciferase reporter, 44 h. Potency, µM (top dose mostly 41.8 µM), for the others: at the highest dose activity change, negative = inhibition, actives largely listed as inhibitors. actives 3.4% (n = 340,000). AID 651820; note: % is set by controls: 0 for no effect and ±100 for the full control effect
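Antiviral activity was scored by luciferase reporter output from cells infected with HCVcc-Cre (~0.5 moi) in presence of compound, 44 h infection period, cells seeded 1,000/well 4 h prior.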
SARS PLpro yeast – SARS-CoV PLP inhibition in yeast. Potency, µM (titrated, usually from 32.9 µM), for inactives: top-dose activity, positive = growth rescue, usual class: activators. AID 485353. S. cerevisiae expressing SARS-CoV PLpro, growth rescue. actives 0.19% (n = 330,000); calls by dose curve; note: 0% is about no effect; nearly all actives have a fitted effect of over 55% in size
Pf growth 48h – inhibits P. falciparum growth in the first generation, 48 h; P. falciparum luciferase growth in erythrocytes, 48 h; Potency, µM (doses to about 28.7 µM), for the others: top-dose activity change, negative = inhibition, most hits filed as inhibitors; actives 5.9% (n = 310,000); note: % is set by controls: 0 for no effect and ±100 for the full control effect
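In quantitative HTS format, infected erythrocytes bearing luciferase-reporter parasites were treated for a single generation at 37 C. Luminescence after adding detection reagent served as the growth measure.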
Starred values were filed as active, the others as inactive; ! = a repeat was not active; [ ] = remark or other dose. Unless noted, calls come from the whole dose curve; as a rule, active = well fitted curve in the direction sought with a large enough effect; inconclusive = small, poorly fitted or top-dose-only effect, or another doubt; inactive = no such curve, though single readings can be large; an effect the other way counts as inactive or inconclusive. Potency is the fitted concentration of half-maximal effect.

What do the screens show for `O=C(Nc1ccccc1)c1cccc(S(=O)(=O)N2CCCCC2)c1`?
NS1 function inh: -4.4%; Pf growth 96h: inconclusive; AMA1-RON2 inh: 14.6%; HCV inh: 2.7%; SARS PLpro yeast: -2.7%; Pf growth 48h: 1.1%

What do the screens show for `COC(=O)C1=C(C)N(CCc2ccc(OC)c(OC)c2)C(=O)/C1=C\c1ccc(O)cc1`?
NS1 function inh: 0.5%; Pf growth 96h: -2.5%; AMA1-RON2 inh: -14.8%; HCV inh: -1.1%; SARS PLpro yeast: -14.1%; Pf growth 48h: 11.7µM*

Results for O=C(CN1CCN(S(=O)(=O)c2ccc(F)c(Cl)c2)CC1)N1CCc2ccccc2C1 ?
AMA1-RON2 inh: 8.6%[11.6 µM]; HCV inh: inconclusive

How did CCOCCCNc1ncnc2c1nc1n2CCCC1 do in these assays?
NS1 function inh: -1.6%; Pf growth 96h: inconclusive; AMA1-RON2 inh: 7.2%; HCV inh: 5.8%; SARS PLpro yeast: 0.8%; Pf growth 48h: 40.2%

Results for O=C(NCCCN1CCOCC1)c1ccc(Sc2ccc(Br)cc2)c([N+](=O)[O-])c1 ?
NS1 function inh: -8.9%; Pf growth 96h: 14.7µM*; AMA1-RON2 inh: 1.9%; HCV inh: inconclusive; SARS PLpro yeast: -3.7%; Pf growth 48h: 3.3%

Results for N/C(=N\OC(=O)c1ccccc1Cl)c1ccc(Cl)cc1 ?
NS1 function inh: -19.2%; Pf growth 96h: 36.7%; AMA1-RON2 inh: 33.0%; HCV inh: 18.3%; SARS PLpro yeast: -28.9%; Pf growth 48h: 214.1%

How did Cc1cnc(C(=O)Nc2ccccc2-c2ccc(C)o2)cn1 do in these assays?
NS1 function inh: -12.8%; Pf growth 96h: inconclusive; AMA1-RON2 inh: -13.8%; HCV inh: 7.94µM*; SARS PLpro yeast: 6.3%; Pf growth 48h: -85.8%

What do the screens show for `Cc1ccc(NC(=S)N(CCN2CCCCC2)Cc2ccco2)cc1Cl`?
NS1 function inh: -4.4%; Pf growth 96h: inconclusive; AMA1-RON2 inh: -11.5%; HCV inh: -31.5%; SARS PLpro yeast: 0.1%; Pf growth 48h: -65.5%

How did CSC(=NC#N)N1CCN(C(=NC#N)SC)CC1 do in these assays?
NS1 function inh: 4.8%; Pf growth 96h: 2.2%; AMA1-RON2 inh: 2.5%; HCV inh: -6.8%; SARS PLpro yeast: 0.6%; Pf growth 48h: 9.28µM*

What do the screens show for `O=C(Cn1cc([N+](=O)[O-])cn1)NCCc1nc2ccccc2[nH]1`?
Pf growth 96h: 9.28µM*; AMA1-RON2 inh: 98.4%; HCV inh: 9.3%; SARS PLpro yeast: -0.4%; Pf growth 48h: 19.0%

Results for Cc1cc(C)cc(NC(=O)COc2coc(CN3CCc4ccccc43)cc2=O)c1 ?
Pf growth 96h: inconclusive; AMA1-RON2 inh: -14.5%; HCV inh: inconclusive; SARS PLpro yeast: 4.4%; Pf growth 48h: inconclusive

What do the screens show for `COc1ccc(/C=C\C(=O)c2c(O)ccc3c(C)cc(=O)oc23)cc1OC`?
NS1 function inh: 4.6%; AMA1-RON2 inh: -18.0%; HCV inh: 10µM*; SARS PLpro yeast: 3.2%; Pf growth 48h: 9.28µM*

Results for CC(=O)c1ccccc1NC(=O)COC(=O)c1cc2ccccc2[nH]1 ?
Pf growth 96h: inconclusive; AMA1-RON2 inh: 8.1%; HCV inh: 10.3%; SARS PLpro yeast: 0.7%; Pf growth 48h: inconclusive

How did CCOC(=O)C(C)Sc1ncnc2nc[nH]c12 (configuration not stated) do in these assays?
NS1 function inh: 2.4%; Pf growth 96h: inconclusive; AMA1-RON2 inh: -5.9%; HCV inh: 9.1%; SARS PLpro yeast: 11.4%; Pf growth 48h: -22.1%

How did COc1ccc(C(=O)COC(=O)c2ccc(NC(=O)c3ccccc3)cc2)cc1 do in these assays?
NS1 function inh: -5.2%; Pf growth 96h: 11.0%; AMA1-RON2 inh: 5.1%; HCV inh: 10µM*; SARS PLpro yeast: 2.2%; Pf growth 48h: 20.6%

What do the screens show for `Nc1nc(N)c2c(ccc3c2ccn3Cc2cccc([N+](=O)[O-])c2)n1`?
AMA1-RON2 inh: 31.6µM*

What do the screens show for `Cc1ccc(C2(C)NC(=O)N(CC(=O)Nc3cc(S(=O)(=O)N4CCOCC4)ccc3OC(C)C)C2=O)cc1` (configuration not stated)?
AMA1-RON2 inh: -3.5%; HCV inh: inconclusive

What do the screens show for `CC(=O)n1c(C=Nc2ccc(Cl)cc2)c(O)c2ccccc21`?
NS1 function inh: 0.1%; Pf growth 96h: inconclusive; AMA1-RON2 inh: 10.6%; HCV inh: inconclusive; SARS PLpro yeast: -1.3%; Pf growth 48h: 1.47µM*

What do the screens show for `O=C(c1nc2ccc([N+](=O)[O-])cc2[nH]c1=O)[C@@H](O)c1ccc2c(c1)OCO2`?
NS1 function inh: -10.5%

What do the screens show for `CC(OC(=O)CCNS(=O)(=O)c1ccc(Cl)cc1)C(=O)N(C)Cc1ccccc1` (configuration not stated)?
AMA1-RON2 inh: 3.4%

Results for Cc1nc(NS(=O)(=O)c2ccc(N)cc2)nc(C)c1Br ?
Pf growth 96h: 3.5%; Pf growth 48h: 4.0%

How did Cc1onc(-c2ccccc2)c1C(=O)OCC(=O)N1CCCCC1 do in these assays?
AMA1-RON2 inh: 6.4%

What do the screens show for `Cc1ccc(CN2CC(C(=O)N3CCN(S(=O)(=O)c4cccc(F)c4)CC3)CC2=O)cc1` (configuration not stated)?
Pf growth 96h: 9.3%; AMA1-RON2 inh: 0.0%; HCV inh: 2.8%; Pf growth 48h: inconclusive

Results for O=C1CCc2cc(S(=O)(=O)NCCc3ccccc3)cc3c2N1CC3 ?
Pf growth 96h: 8.4%; AMA1-RON2 inh: 12.3%; HCV inh: 5.9%; SARS PLpro yeast: 3.3%; Pf growth 48h: 11.0%

What do the screens show for `COc1ccccc1Nc1nnc(SCc2cc(=O)n3cc(C)ccc3n2)s1`?
NS1 function inh: -6.9%; Pf growth 96h: inconclusive; AMA1-RON2 inh: -10.8%; HCV inh: inconclusive; SARS PLpro yeast: -0.2%; Pf growth 48h: -16.8%

How did C=C1C(=O)C23CCC4C(C)(C(=O)OC)CCCC4(C)C2CCC1(O)C3 (configuration not stated) do in these assays?
AMA1-RON2 inh: -7.1%; HCV inh: 3.16µM*
